Screening data: PubChem, National Center for Advancing Translational Sciences (NCATS)
HCV inhibitor: blocks hepatitis C virus | 340,000 tested, 3.4% active | Huh7.5.1 HCVcc-Cre infection, luciferase reporter, 44 h | Potency, µM (doses to about 41.8 µM), inactives show at the highest dose activity change, negative = inhibition, actives largely listed as inhibitors; note: potency is the fitted concentration of half-maximal effect; % is set by controls: 0 for no effect and ±100 for the full control effect
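HCVcc-Cre virus at an moi near 0.5 was added right after compound to cells cultured 4 h from seeding (1,000 cells/well). Luciferase activity was determined 44 h later, 15 min after substrate addition at RT.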
Sm TGR block: blocks Schistosoma mansoni thioredoxin glutathione reductase; AID 485364; purified TGR, DTNB reduction, TNB absorbance 405 nm; Q962Y6; Potency, µM (doses to about 114 µM), for the others: at the highest dose activity change, negative = inhibition, most hits filed as inhibitors; 360,000 tested, 3% active; note: potency is the fitted concentration of half-maximal effect; % is set by controls: 0 for no effect and ±100 for the full control effect; nearly all actives have a fitted effect of over 60% in size
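First, TGR (20 nM dispensed) and NADPH were mixed with compound. Second, a 15 min room-temperature incubation followed. Third, further NADPH and then DTNB were added to start the reaction. Finally, TNB absorbance was monitored kinetically.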
HCMV antiviral: blocks human cytomegalovirus replication. HFF cells, HCMV-luciferase reporter, 72 h; stronger effect = lower value. activity change, negative = inhibition, % at 57.5 µM. 410,000 tested, 4.5% active. AID 1259415; in the data active = activity change below about -60%; inconclusive = no clear call, values can overlap the other calls; inactive = above about -39%; note: % is set by controls: 0 for no effect and ±100 for the full control effect
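Steps: HFFs plated, 16 h 37C; compounds added; HCMV-luciferase added to MOI 1 PFU/cell; 72 h 37C; OneGlo reagent, 5 min room temperature; luminescence read, normalized to controls.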
SARS PLP yeast: blocks SARS-CoV papain-like protease in a yeast assay. S. cerevisiae expressing SARS-CoV PLpro, growth rescue. Potency, µM (highest dose often 32.9 µM), for inactives: at the top dose activity, positive = growth rescue, most hits filed as activators. 330,000 tested, 0.19% active. AID 485353; calls by dose curve; note: potency is the fitted concentration of half-maximal effect; 0% is about no effect; nearly all actives have a fitted effect of over 55% in size
Pf growth 96h: P. falciparum growth inhibition at 96 hour, primary screen for plastid delayed-death inhibitors; 320,000 tested, 6.9% active; P. falciparum luciferase reporter growth, 96 h; Potency, µM (highest dose often 28.7 µM), without a hit: at the highest dose activity change, negative = inhibition, usual class: inhibitors; note: potency is the fitted concentration of half-maximal effect; % is set by controls: 0 for no effect and ±100 for the full control effect
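Luminescence readout: decreased luciferase signal marks inhibited growth of reporter-expressing P. falciparum in infected red cells (2% hematocrit, 0.05% parasitemia final), exposed to compound two generations (96 h, 37 C, 5% CO2).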
Pf growth 48h: inhibits P. falciparum growth in the first generation, 48 h | P. falciparum luciferase growth in erythrocytes, 48 h | Potency, µM (highest dose often 28.7 µM), for the others: top-dose activity change, negative = inhibition, actives largely listed as inhibitors | 310,000 tested, 5.9% active | AID 504832; note: potency is the fitted concentration of half-maximal effect; % is set by controls: 0 for no effect and ±100 for the full control effect
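In quantitative HTS format, infected erythrocytes bearing luciferase-reporter parasites were treated for a single generation at 37 C. Luminescence after adding detection reagent served as the growth measure.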
An asterisk follows results filed as active; u = inconclusive; x = no result given; [ ] = remark or other dose. Most compounds without a hit are left out; they make up all but 15% or so of the library. Unless noted, calls come from the whole dose curve; as a rule, active = well fitted curve in the direction sought with a large enough effect; inconclusive = small, poorly fitted or top-dose-only effect, or another doubt; inactive = no such curve, though single readings can be large; an effect the other way counts as inactive or inconclusive.

SMILES	HCV inhibitor	Sm TGR block	HCMV antiviral	SARS PLP yeast	Pf growth 96h	Pf growth 48h
CCOC(=O)c1c(/N=C/N(C)C)sc(C=O)c1-c1ccccc1	-10.6%	-12.0%	u	-0.5%	1.4%	-20.3%
Cc1c(C#N)c2ccccc2n1CC(=O)NCc1ccccc1	-4.5%	-7.4%	39.2	-7.7%	-4.8%	u
O=C(O)C(c1ccccc1)C(O)c1ccc2c(c1)OCO2 (configuration not stated)	1.7%	x	-7.8	x	x	x
Cc1ccnc(NC(=O)c2cccc(S(=O)(=O)N3CCN(c4ccccc4)CC3)c2)c1	u	-2.1%	25.0	-5.8%	-69.6%	17.3%
CC1CCN(C(=O)COc2ccc(Nc3ccccc3)cc2)CC1	-6.7%	-20.3%	-73.8*	-6.9%	-1.6%	-1.1%
Cc1cccc(N2CCN(C(=O)CCS(=O)(=O)c3ccc4c(c3)CC(=O)N4C)CC2C)c1 (configuration not stated)	x	12.6µM*	-8.3	x	x	x
COc1ccc(C)cc1NS(=O)(=O)c1ccc2c(c1)NC(=O)C(C)S2 (configuration not stated)	-12.6%	-1.9%	-77.4*	3.6%	53.8%	u
O=C1[C@@H]2[C@H](C(=O)N1Cc1ccco1)[C@H]1C=C[C@@H]2C1	7.9%	50.1µM*	-5.3	-1.8%	x	16.9%
COc1ccc(S(=O)(=O)/N=C2\C=C(Nc3ccc(O)cc3)C(=O)c3ccccc32)cc1	5.62µM*	-3.0%	-99.0*	-1.4%	17.8%	0.928µM*
Cc1ccc([C@H]2N[C@]3(CCCN(Cc4ccc(F)cc4)C3=O)[C@H]3C(=O)N(C)C(=O)[C@@H]23)cc1	x	x	-15.7	x	x	x
COc1ccc(C2CC(c3ccccc3)=NN2C(=O)CCC(=O)O)cc1 (configuration not stated)	13.6%	-22.5%	-13.6	0.1%	-16.6%	-10.3%
COC(=O)CCCCC(=O)C1C(=O)CC(C)(C)C(C(=O)OC)C1=O (configuration not stated)	2.6%	-2.8%	-0.2	4.2%	x	-11.2%
COc1cccc(/C=N/NC(=O)c2c(-c3ccccc3)noc2C)c1O	u	2.6%	-83.5*	-1.0%	u	5.86µM*
O=C(Nc1ccc(Cl)c(Cl)c1)c1cccc(S(=O)(=O)NCc2cccnc2)c1	14.1µM*	6.7%	-94.8*	-26.3%	u	4.5%
CN(CC(=O)Nc1ccc(F)c(F)c1F)c1cnccn1	x	1.5%	x	5.7%	u	13.1µM*
COc1cccc(C(O)c2nc(-c3cncnc3)cs2)c1 (configuration not stated)	x	x	-22.3	x	x	x
O=C(Nc1cccc(Cl)c1)c1cccc(Oc2ccc([N+](=O)[O-])cc2Cl)c1	u	-8.3%	-88.9*	-17.5%	u	u
Cc1ccc(S(=O)(=O)/C=C2\OCc3ccccc32)cc1	x	x	-16.1	x	x	x
CCn1cc(C(=O)NCc2ccccc2OC)c(=O)c2cc(S(=O)(=O)N3CCCCCC3)ccc21	x	-11.5%	-17.2	x	x	x
CCN(CC)S(=O)(=O)c1cc(NC(=O)C(C)OC(=O)c2[nH]c(C)c(C(C)=O)c2C)ccc1C (configuration not stated)	u	-1.6%	-28.6	5.4%	u	3.7µM*
Cc1ccc(O)c(CNCCNCc2cc(C)ccc2O)c1	u	-4.0%	-67.4*	0.8%	2.62µM*	7.38µM*
CCCOc1cccc(C(=O)N(Cc2sccc2C)C2CCS(=O)(=O)C2)c1 (configuration not stated)	x	4.3%	-20.0	x	x	x
COc1ccc(C(CC(=O)c2ccc3c(c2)OCO3)C(=O)O)cc1OC (configuration not stated)	x	x	29.8	x	x	x
CCOc1ccc(C(=O)NC(=S)Nc2ccc(NC(=O)c3ccco3)c(C)c2)cc1[N+](=O)[O-]	u	-4.6%	-14.4	3.3%	-5.6%	10.7%
CCOC(=O)c1c(-c2ccccc2)oc2ccc(OCC(O)CN(C)C)cc12 (configuration not stated)	14.1µM*	-0.2%	-36.8	-4.7%	u	u
